Results taken from PubChem BioAssay (NCATS).
Records with an inconclusive call do not appear. A call without a number means that no potency is given here. A number with no mark means an inactive call. Active and inactive are the calls of the source. Calls come from the whole dose curve; as a rule, active = well fitted curve in the direction sought with a large enough effect; inconclusive = small, poorly fitted or top-dose-only effect, or another doubt; inactive = no such curve, though single readings can be large; an effect the other way counts as inactive or inconclusive.

Tests used:
[1] = biological target: Aldehyde dehydrogenase, mitochondrial (Homo sapiens) (UniProt P05091); experiment: qHTS for Inhibitors of the Aldehyde Dehydrogenase Family (ALDH2) Primary screen (AID 2061308); conditions: ALDH2 enzyme inhibition qHTS, 1536-well; series mostly up to 56 µM; note: nearly all actives have a fitted effect of over 55% in size
[2] = biological target: Retinaldehyde dehydrogenase 3 (Homo sapiens) (UniProt P47895); experiment: qHTS for Inhibitors of the Aldehyde Dehydrogenase Family (ALDH1A3) Primary screen (AID 2061315); conditions: ALDH inhibition qHTS; series mostly up to 56 µM

| Structure (SMILES) | Potency [1] | Potency [2] | activity change, negative = inhibition [1] | activity change, negative = inhibition [2] |
| --- | --- | --- | --- | --- |
| Cc1cc(C)nc(NC(=S)N2CCN(c3ccccn3)CC2)c1 | inactive | inactive |  |  |
| O=C(Cn1nc(-c2ccccc2)ccc1=O)NCCc1ccccc1 | inactive | inactive |  |  |
| N#Cc1nc(Nc2cccc(C(F)(F)F)c2)nc(NC2CCCC2)n1 | inactive | inactive |  |  |
| C[C@@H]1CC[C@]2(C(=O)O[C@@H]3O[C@H](CO)[C@@H](O)[C@H](O)[C@H]3O)CC[C@]3(C)C(=CCC4[C@@]5(C)C[C@@H](O)[C@H](O)[C@](C)(C(=O)O)C5CC[C@]43C)[C@@H]2[C@]1(C)O (some centres not stated) | inactive | inactive |  |  |
| Cn1cnc(CCNc2ncnc3ccc(-c4ccc5c(c4)OCO5)cc23)c1 | inactive | inactive |  |  |
| Cc1cc2c(s1)c1cnn(Cc3cccc(F)c3)c(=O)c1n2C | inactive | inactive |  |  |
| CC(=O)Nc1cccc(-c2csc(Nc3cc(C)ccn3)n2)c1 | inactive | inactive |  |  |
| FC(F)(F)c1cc(-c2nc3ccccc3s2)cc(C(F)(F)F)c1 | inactive | inactive |  |  |
| N#Cc1nc(Nc2cc(F)cc(F)c2)c2ncn(CCO)c2n1 | inactive | inactive |  |  |
| FC(F)(F)c1cc(-c2ccc(CNc3nc(C4CCCC4)nc4ccccc34)cc2)ccn1 | inactive | inactive |  |  |
| COc1ccc(C2=Nn3c(nnc3-c3ccccc3C(F)(F)F)SC2)cc1OCC1CC1 | inactive | inactive |  |  |
| O=C(Nc1ccc(Cl)cc1)c1ccccc1NCc1ccncc1 | inactive | inactive |  |  |
| CCCn1c(-c2ccc(F)cc2)nc2c(NC3CCN(Cc4ccccc4)C3)nc(C)nc21 (configuration not stated) | inactive | inactive |  |  |
| O=C(Nc1ccc(-c2nc3ccccc3[nH]2)cc1)Nc1ccc2occc2c1 | inactive | inactive |  |  |
| Cc1cc(C)n2ncc(C(=O)Nc3ccc(Cl)c(Cl)c3)c2n1 | inactive | inactive |  |  |
| Cn1nnnc1Sc1ncnc2scc(-c3ccccc3Br)c12 | inactive | inactive |  |  |
| Fc1cccc(CNc2ncnc3ccc(-c4ccccc4Cl)cc23)c1 | inactive | inactive |  |  |
| COc1cccc(C(=O)Nc2ccc([S+](=O)([O-])Nc3nccs3)cc2)c1O | inactive | inactive |  |  |
| Cc1ccnc(C(=S)N2CCN(c3cccc(C(F)(F)F)c3)CC2)c1 | inactive | inactive |  |  |
| c1cc(NC2CCNCC2)nc(-c2cnc3ccccn23)c1 | inactive | inactive |  |  |
| CCCn1c(C)nc2c(N(CCN(CC)CC)CCN(CC)CC)nc(C)nc21 | inactive | inactive |  |  |

| Structure (SMILES) | Potency [1] | Potency [2] | activity change, negative = inhibition [1] | activity change, negative = inhibition [2] |
| --- | --- | --- | --- | --- |
| CC(=O)Nc1sc2c(c1-c1ccc(C)cc1)CCNC2 | inactive | inactive |  |  |
| N#CN/C(=N\c1nnc(-c2ccncc2)s1)Nc1ccc(F)c(C(F)(F)F)c1 | inactive | inactive |  |  |
| Nc1ccc(S(=O)(=O)Nc2cccc3cccnc23)cc1 | inactive | inactive |  |  |
| O=C(CSc1nc2ccccc2[nH]1)N1CCOCC1 | inactive | inactive |  |  |
| O=c1c2ccccc2nc2sc(NCc3ccc(Cc4ccccc4)cc3)nn12 | inactive | inactive |  |  |
| O=S(=O)(NC1CCC(NS(=O)(=O)c2c(F)cccc2F)CC1)c1ccc2c(c1)OCCO2 (configuration not stated) | inactive | inactive |  |  |
| Nc1cccc(-c2ccc(NC(=O)c3cccs3)cn2)c1 | inactive | inactive |  |  |
| Cc1cc2c(s1)c1cnn(Cc3ccc(Br)cc3)c(=O)c1n2C | inactive | inactive |  |  |
| FC(F)(F)c1ccccc1-c1nc(NCc2ccc(C3CCCCC3)cc2)c2ccccc2n1 | inactive | inactive |  |  |
| Cc1cc(C)nc(NC(=S)N2CCN(c3ccc(Cl)cc3F)CC2)c1 | inactive | inactive |  |  |
| Cc1ccsc1CNc1ncnc2ccc(-c3c(C)noc3C)cc12 | inactive | inactive |  |  |
| CC(C)(C)OC(=O)Cc1nnc(-c2cc3ccccc3[nH]2)o1 | inactive | inactive |  |  |
| O=C1CCCC2=C1C(c1[nH]ncc1Cl)NC(=NCCc1ccccc1)N2 (configuration not stated) | inactive | inactive |  |  |
| c1cncc(CNc2ncnc3ccc(-c4ccco4)cc23)c1 | inactive | inactive |  |  |
| C=C1C(=O)O[C@@H]2C[C@H](C)[C@@H]3CC(=O)C(C)=C3C[C@H]12 | inactive | inactive |  |  |
| Cc1ccc(C(=O)Nc2ccccc2C(=O)Nc2nc(-c3ccccc3)cs2)cc1 | inactive | inactive |  |  |
| Cc1ccc(NS(=O)(=O)c2cc3c(cc2N[C@@H](C)CO)NC(=O)CC3)cc1C | inactive | inactive |  |  |
| CC1=C(C(=O)NCc2ccccc2)C(c2ccccc2Br)N=C(Nc2nc3ccccc3o2)N1 (configuration not stated) | inactive | inactive |  |  |
| C[C@H]1CC[C@@]2(OC1)O[C@H]1CC3[C@@H]4CC[C@@H]5C[C@@H](O[C@@H]6O[C@H](CO)[C@@H](O[C@@H]7O[C@@H](C)[C@H](O)[C@@H](O)[C@H]7O)[C@H](O)[C@H]6O[C@@H]6O[C@H](CO)[C@@H](O)[C@H](O)[C@H]6O)CC[C@]5(C)C4CC[C@]3(C)[C@H]1[C@@H]2C (some centres not stated) | inactive | inactive |  |  |
| O=C(NCc1ccc(F)cc1)n1c(-c2ccccc2)c(P(=S)(c2ccccc2)c2ccccc2)c2ccccc21 | inactive | inactive |  |  |
| COc1cc(NC(=O)C(OC(=O)CNC(=O)c2ccccc2)c2ccccc2)cc(C(F)(F)F)c1 (configuration not stated) | inactive | inactive |  |  |

| Structure (SMILES) | Potency [1] | Potency [2] | activity change, negative = inhibition [1] | activity change, negative = inhibition [2] |
| --- | --- | --- | --- | --- |
| C[C@@H]1CC[C@]2(C)C(C[C@@H](O)[C@H](O)[C@]23CO3)[C@@]1(C)CCc1ccoc1 (some centres not stated) | inactive | inactive |  |  |
| CC1OC(OC2C(O)COC(O[C@@H]3[C@@H](O)[C@@H](O)[C@H](OC4C(OC(=O)[C@]56CCC(C)(C)CC5C5=CCC7[C@@]8(C)C[C@H](O)[C@H](OC9OC(CO)C(O)C(O)C9O)[C@@](C)(CO)C8[C@H](O)C[C@@]7(C)[C@]5(C)CC6)OCC(O)C4O)O[C@H]3C)C2O)C(O)C(O)C1O (some centres not stated) |  |  | 13.1% [at 11.2 µM] | 4.77% [at 11.2 µM] |
| Cn1nnnc1Sc1ncnc2scc(-c3ccc4c(c3)OCO4)c12 | inactive | inactive |  |  |
| COc1cc(OC)c2c(c1)OC(=O)CC2c1ccc2c(c1)OCO2 (configuration not stated) | inactive | inactive |  |  |
| CC(C)Oc1ccc(CCNC(=O)c2cc3sccc3n2Cc2ccccc2)cc1OC(C)C | inactive | inactive |  |  |
| O=[S+]([O-])(c1ccc(-c2ccccc2)cc1)N1CCN([S+](=O)([O-])c2ccc3c(c2)OCCO3)CC1 | inactive | inactive |  |  |
| C[C@H](Oc1cc(-n2cnc3ccc(CN4CCN(C)CC4)cc32)sc1C(N)=O)c1ccccc1C(F)(F)F | inactive | inactive |  |  |
| Cn1c2ccsc2c2cnn(Cc3ccccc3F)c(=O)c21 | inactive | inactive |  |  |
| O=S(=O)(NC[C@@H]1CCC[C@H](CNS(=O)(=O)c2c(F)cccc2F)C1)c1ccc2c(c1)OCCO2 | inactive | inactive |  |  |
| O=S1(=O)N=C(Oc2ccccc2C(F)(F)F)c2ccccc21 | inactive | inactive |  |  |
| COc1nccc(-c2nc(Nc3ccc(F)c(F)c3)c3ccccc3n2)c1OC | inactive | inactive |  |  |
| Cc1ccc(S(=O)(=O)Nc2cnccc2C(=O)Nc2nc(-c3ccccc3Cl)cs2)cc1 | inactive | inactive |  |  |
| COc1ccccc1N1C(=O)c2ccccc2C1=O | inactive | inactive |  |  |
| Cc1cc2c(s1)c1cnn(Cc3cc(C(F)(F)F)cc(Cl)c3F)c(=O)c1n2C | inactive | inactive |  |  |
| CC(C)c1cc(C(=O)N2CC[C@H](NC(=O)C3CC3)C2)n[nH]1 | inactive | inactive |  |  |
| O=[N+]([O-])c1cccc(S(=O)(=O)N2CCN(S(=O)(=O)c3ccc4c(c3)OCCO4)CC2)c1 | inactive | inactive |  |  |
| COc1cc(O)c(C(CC(=O)N2CCCC(C)C2)c2ccc(C)cc2)c(OC)c1 (configuration not stated) | inactive | inactive |  |  |
| CCn1cnc2c(Nc3cc(F)cc(F)c3)nc(C(=O)COc3c(F)c(F)cc(F)c3F)nc21 | inactive | inactive |  |  |
| Cc1cccc(CNc2ccnc(-c3ccccc3F)n2)c1 | inactive | inactive |  |  |
| CCOc1ccc(CCNC(=O)c2ccc(C3(C(F)(F)F)N=N3)cc2)cc1OCC | inactive | inactive |  |  |
| Cc1nc(N2CCOCC2)c2nc(-c3ccccc3)n(CCN(C)C)c2n1 | inactive | inactive |  |  |

| Structure (SMILES) | Potency [1] | Potency [2] | activity change, negative = inhibition [1] | activity change, negative = inhibition [2] |
| --- | --- | --- | --- | --- |
| Nc1ccc(C(=O)Nc2ccc(-c3nc4ccccc4[nH]3)cc2)cc1Cl | inactive | inactive |  |  |
| NNC(=O)C(C(=O)OCc1ccccc1)c1ccccc1 (configuration not stated) | inactive | inactive |  |  |
| Cc1cc2c(s1)c1c(C)nn(Cc3ccc(F)cc3)c(=O)c1n2C | inactive | inactive |  |  |
| CC(C)(C)N[S+](=O)([O-])c1cccc(-c2nnc(SCc3ccc(C(=O)O)cc3)n2-c2ccc(F)cc2)c1 | inactive | inactive |  |  |
| Cc1ccccc1S(=O)(=O)N1CCN(S(=O)(=O)c2ccc3c(c2)OCCO3)CC1 | inactive | inactive |  |  |
| COC(=O)c1cncc(NC(=O)c2cccs2)c1 | inactive | inactive |  |  |
| COc1cccc(C2c3c(ncn(-c4ccncc4)c3=N)Oc3ccc4ccccc4c32)c1 (configuration not stated) | inactive | inactive |  |  |
| FC(F)(F)c1ccc(CSc2nc3ncc(Br)cc3[nH]2)cc1 | inactive | inactive |  |  |
| Fc1cc(Nc2nc(-c3ccncc3)nc3ccccc23)ccc1-c1cccc(OC(F)F)c1 | inactive | inactive |  |  |
| COc1cccc(NC(=S)N2CCN(c3cc(C(F)(F)F)cc(C(F)(F)F)c3)CC2)n1 | inactive | inactive |  |  |
| CC(=O)Nc1sc2cnccc2c1-c1nc2ccccc2s1 | inactive | inactive |  |  |
| Cc1noc(C)c1-c1ccc2ncnc(NCc3ccc(F)c(F)c3)c2c1 | inactive | inactive |  |  |
| CCCn1c(-c2ccc(F)cc2)nc2c(NCCCCN(CC)CC)nc(C)nc21 | inactive | inactive |  |  |
| CC(=O)N1CCN(S(=O)(=O)c2ccc3c(c2)CC(=O)N3)CC1 | inactive | inactive |  |  |
| O=S(=O)(Nc1nccs1)c1ccc(Nc2nc(-c3ccccc3)cs2)cc1 | inactive | inactive |  |  |
| Cc1cc2c(s1)c1cnn(Cc3ccc(F)c(Cl)c3)c(=O)c1n2C | inactive | inactive |  |  |
| COc1ccc(C2Nc3ccccc3C(=O)N2Cc2cccs2)cc1COc1c(C)cc(NC(C)=O)cc1C (configuration not stated) | inactive | inactive |  |  |
| O=C(Nc1ccc(-c2ccccc2)cc1)[C@H](Cc1ccc(O[S+](=O)([O-])c2cccc3cnccc23)cc1)N[S+](=O)([O-])c1cccc2cnccc12 | inactive | inactive |  |  |
